# High-throughput results from PubChem.
# Wnt act: Wnt/beta-catenin pathway activation | actives 1.2% (n = 300,000) | AID 743398 | activation, % at 9.35 µM | Wnt/beta-catenin reporter cell assay, activator, plate reader; in the data active means activation above about 30%, passing the limit was not always enough; inconclusive means no clear call, values can overlap the other calls;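 further: 0% = neutral control wells and 100% = positive control wells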
# esBAF inh: inhibitors of esBAF chromatin remodeling in mouse ES cells; Bmi1-luciferase knock-in reporter, 24 h; 100% = twice the neutral-well signal; actives 2% (n = 350,000); reporter increase, % at 12.5 µM; in the data active means activation above about 40%; inconclusive means no clear call, values can overlap the other calls;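 further: 0% = median of the plate's neutral control wells and 100% = double that signal; a rise in the Bmi1 reporter signal indicates esBAF inhibition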
# MITF act: activators of MITF-driven TRPM1 promoter activity in SK-MEL-5 cells; SK-MEL-5 TRPM1-promoter luciferase, 24 h; % of positive control, neutral wells = 0; activation, % at 12.5 µM; actives 0.75% (n = 300,000); AID 588334;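 active means mean activation of at least 80% with every replicate also reaching 80%; inconclusive means mean reaches 80% but some replicate falls short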;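 further: 0% = neutral control wells and 100% = parthenolide positive control wells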
# HSF1 inh: HSF1 inhibition. NIH3T3-HGL HSE-luciferase, MG132-induced, luminescence 8 h; hits give low values. AID 2098. activity change, negative = inhibition, % at 7.5 µM (by protocol). actives 0.77% (n = 300,000);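 active means more than half of replicate wells show activity change below -50%, luminescence cut by over half; inconclusive means some wells, but at most half, below -50%; inactive means no replicate well below -50%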;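 further: luciferase reports HSF-1 transcriptional activity via heat shock element; 0% = median of DMSO wells and -100% = zero luminescence signal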
# HSF1 activator: increases HSF-1 driven luciferase reporter signal. NIH3T3-HGL HSF-1 luciferase reporter, MG132, 8 h; 100% = twice DMSO control signal. activation, % at 9 µM. actives 1.7% (n = 300,000);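 active means mean replicate activation of at least 50% with a set share of replicates each reaching 50%; inconclusive means only one of those two conditions met; inactive means mean below 50% and too few replicates reaching it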;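 further: 0% = median of the neutral control wells and 100% = twice that signal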
# An asterisk follows results filed as active; ? = inconclusive; / = no result shown. A selection: hits, their analogues and other compounds. The true share with any hit is near 3.8%.
SMILES,Wnt act,esBAF inh,MITF act,HSF1 inh,HSF1 activator
CN(C)CC(=O)Nc1ccc2c(c1)[C@H]1C[C@@H](CC(=O)NC3CCCC3)O[C@H](CO)[C@H]1O2,/,2,/,/,/
O=C(CCCCCN1C(=O)c2ccccc2C1=O)Nc1ccc(C(=O)O)cc1,1,-7,2,28,63*
COc1ccc(S(=O)(=O)N(C)C[C@H]2Oc3c(NC(=O)NC4CCCCC4)cccc3C(=O)N([C@@H](C)CO)C[C@H]2C)cc1,/,-1,/,/,/
C[C@@H]1CN([C@H](C)CO)C(=O)c2cc(NC(=O)Nc3cccc4ccccc34)ccc2O[C@H]1CN(C)S(=O)(=O)c1ccc(Cl)cc1,/,8,/,/,/
O=C(Nc1cccnc1Cl)c1noc2c1CCc1ccccc1-2,37*,/,70,14,20
CCCNC(=O)[C@H]1[C@H](CO)[C@H]2Cn3c(ccc(C4=CCCC4)c3=O)[C@@H]1N2C(=O)CC1CC1,/,6,/,/,/
C[C@H]1CN([C@@H](C)CO)C(=O)c2cc(NC(=O)CCCCCC(=O)Nc3ccccc3N)ccc2O[C@H]1CN(C)S(=O)(=O)c1cn(C)cn1,/,-2,/,/,/
Cc1ccc2nc(-c3ccccc3NC(=O)CCC(=O)O)c(=O)[nH]c2c1,3,6,1,-74*,-80
CCCSc1nc2c(cnn2-c2ccccc2)c(=O)n1N,41*,0,/,11,31
CCc1cnc(N2[C@H](C#N)[C@@H](c3ccc(C#CC(C)C)cc3)[C@@H]2CO)s1,/,8,/,/,/
Cc1cccc2nc(CSc3nc4ccccc4o3)cn12,-2,/,28,11,44
C/C(=N\Nc1ccc([N+](=O)[O-])cc1)c1ccc(O)cc1,11,/,65,14,35
Cc1noc(C)c1NC(=O)Nc1ccc2c(c1)C(=O)N([C@@H](C)CO)C[C@H](C)[C@@H](CN(C)Cc1ccc(Oc3ccccc3)cc1)O2,/,-2,/,/,/
COc1cc(/C=C/c2cccc[n+]2C)ccc1OCC(=O)Nc1ccccc1C,-1,0,5,-1,-19
CCCNC(=O)c1cccc(COc2ccccc2OC)c1,15,1,-16,-21,-17
CO[C@@H]1CN(C)C(=O)c2ccc(NC(=O)C3CC3)cc2OC[C@H](C)N(C(=O)c2ccccn2)C[C@H]1C,/,0,/,/,/
CCOCc1nnc(NC(=O)c2ccco2)s1,3,7,-10,-3,1
C[C@@H]1CCCCO[C@H](CN(C)Cc2ccc3c(c2)OCO3)[C@H](C)CN([C@H](C)CO)C(=O)c2cc(NS(C)(=O)=O)ccc2O1,/,-8,/,/,/
Cc1cccc(CSCCNC(=O)COc2ccc(Cl)cc2)c1,-3,/,-6,-56*,-63
CC1CCCN(c2ncnc3c2cnn3-c2ccc(Cl)cc2)C1 (stereo not given),-9,-84,-91,-90*,-92
COC(C(=O)Nc1ccc(S(=O)(=O)Nc2cccc3ccccc23)cc1)c1ccccc1 (stereo not given),/,/,-11,40,55*
CCC(=O)NC(c1ccco1)c1cc(Cl)c2cccnc2c1O (stereo not given),-6,/,-33,-72*,-78
CCOC(=O)C1CCCN(C(=O)CSCc2ccccc2)C1 (stereo not given),-1,48*,62,18,11
O=C(COc1ccc(F)c(Cl)c1)NC(=O)NC1CCCC1,-2,8,/,/,/
O=C(CSCc1cccc(Br)c1)N=Nc1c(O)[nH]c2ccccc12,0,/,/,1,9
SMILES,Wnt act,esBAF inh,MITF act,HSF1 inh,HSF1 activator
Cc1ccc(CNC(=O)C2CCC(=O)N(CCc3ccc(Cl)cc3)C2)s1 (stereo not given),-4,-3,20,-1,-7
C[C@H](CO)N1C[C@H](C)[C@H](CN(C)S(=O)(=O)c2ccc(Cl)cc2)Oc2ccc(NC(=O)c3ccncc3)cc2C1=O,/,4,/,/,/
O=C(COC(=O)/C=C/c1cccc([N+](=O)[O-])c1)NCCCN1CCCC1=O,2,-5,-11,2,25
C[C@H]1CN([C@@H](C)CO)C(=O)c2cc(C#CC3(O)CCCC3)cnc2O[C@@H]1CN(C)C(=O)C1CCC1,/,5,/,/,/
COC(=O)C1C(=O)c2c([nH]c(C(=O)OC3CCCCC3)c2C)CC1C (stereo not given),?,63*,94*,28,68*
O=C(/C=C/c1ccco1)Nc1cccc(NC(=O)/C=C/c2ccco2)n1,9,/,71,46,81*
COc1ccc(S(=O)(=O)Nc2ccc3c(c2)C(=O)N([C@H](C)CO)C[C@@H](C)[C@@H](CN(C)C(=O)NC(C)C)O3)cc1,/,-12,/,/,/
N#C[C@@H]1[C@H](c2ccc(-c3ccccc3F)cc2)[C@@H](CO)N1C(=O)Cc1ccccc1,/,3,/,/,/
c1ccc(-c2cc3nc(NCc4ccc5c(c4)OCO5)ccn3n2)cc1,2,52*,/,/,/
Cc1cccnc1NC(=O)c1c(O)c2cccc3c2n(c1=O)CCC3,-4,-10,-24,-2,25
C=CCN(CC=C)CCOc1ccc(C)cc1[N+](=O)[O-],26,53*,10,17,33
COc1ccc(-c2ncncc2-c2ccccc2)c(O)c1,0,-10,1,-23,-26
CC1CCN(C(=O)COC(=O)c2cc(Cl)c3c(c2)OCO3)CC1,32*,31,64,/,/
CCCNC(=O)N1C[C@H](C)[C@H](OC)CN(C)C(=O)c2cc(NC(=O)CCC)ccc2OC[C@@H]1C,/,-14,/,/,/
O=C(Nc1ncc(Cc2ccccc2)s1)c1cccs1,/,-17,66,39,55*
CC(C)NC(=O)c1ccc(-c2ccccc2C(F)(F)F)o1,/,47*,76,-16,-34
CCn1c(SCC(=O)N/N=C/c2ccc(OC)c(OC)c2)nc2ccccc21,-3,-5,11,/,/
O=C(COC(=O)/C=C/c1ccc(Br)o1)NCCCN1CCCC1=O,-1,/,5,48,65*
Cc1occc1C(=O)Nc1ccc2c(c1)OCO2,/,/,79,13,21
c1ccc2c(c1)NC1(CCCCC1)n1c-2nc2ccccc21,10,23,58,22,32
CCC1=NN(C(=O)c2ccccc2O)C(O)(c2ccccc2)C1 (stereo not given),2,87*,/,15,16
CN1C(=O)c2cc(NC(=O)C3CC3)ccc2OC[C@H]2O[C@H](CC(=O)NCCN3CCCC3)CC[C@H]21,/,10,/,/,/
CN1[C@@H]2c3ccc(-c4cncnc4)c(=O)n3C[C@@H]2[C@@H](CO)[C@@H]1C(=O)N1CCc2ccccc2C1,/,5,/,/,/
Cc1sc(NC(=O)c2ccc(Br)s2)c(C(N)=O)c1C,/,?,26,38,61*
COc1cccc(NC(=O)c2nn(C)cc2Br)c1,/,55*,41,9,37
Cc1ccc(S(=O)(=O)Nc2cccc(-c3ccc(N4CCCCCC4)nn3)c2)cc1,20,67*,?,-7,-4
CC(=O)c1ccc(S(=O)(=O)N(Cc2cc3cc4c(cc3[nH]c2=O)OCCO4)CC2CCCO2)cc1 (stereo not given),10,46*,49,20,31
Fc1ccc(CNC2CCN(Cc3ccccc3)CC2)cc1,-5,0,3,-1,-1
